# Coupling enz – counter-screen for Giardia aldolase inhibitors: coupling enzyme system; coupling enzyme system counterscreen, AmpLite Red fluorescence; 0.67% of 290,000 active; activity change, negative = inhibition, % at 58.2 µM, hits read low; in the data active means activity change below about -30%
#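 First, compound is pin-transferred into glyceraldehyde-3-phosphate coupling-enzyme reagent at 57.5 uM final and held 10 min at RT. Next, substrate, coupling system and AmpLite Red are added. After 20 min RT, fluorescence (525/598 nm) is read.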
# Tau fibril ThT – blocks human tau fibril formation measured by thioflavin T; P10636; recombinant tau K18 P301L, heparin-induced fibrillization, ThT fluorescence; Potency, µM (top dose mostly 57.4 µM), inactives show at the top dose activity, negative = inhibition, actives largely listed as inhibitors; 2.1% of 270,000 active; AID 1460; further: potency means the concentration at half of the fitted maximal effect; nearly all actives have a fitted effect of over 55% in size
# Target sequence (P10636 561-689 P618L limits assumed): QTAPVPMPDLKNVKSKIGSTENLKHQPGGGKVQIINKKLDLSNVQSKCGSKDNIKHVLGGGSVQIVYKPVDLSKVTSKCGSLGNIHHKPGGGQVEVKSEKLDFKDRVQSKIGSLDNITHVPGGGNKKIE
#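 Using a mix of unlabeled (15 uM) and Alexa 594-labeled (0.24 uM) tau K18 P301L, heparin-triggered fibrillization over 6 hr at 37 C was scored by ThT fluorescence.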
# Tau fibril FP – tau fibrillization inhibition (FP); Potency, µM (top dose mostly 57.7 µM), for inactives: at the highest dose activity, negative = inhibition, most hits filed as inhibitors; 0.39% of 280,000 active; K18 P301L tau heparin fibrillization, Alexa594 FP, 6 h; further: potency means the concentration at half of the fitted maximal effect; nearly all actives have a fitted effect of over 55% in size
#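 FP of Alexa 594-tau after heparin (20 uM) induction. Substrate: human K18 P301L, 15 uM unlabeled, 0.24 uM labeled. Buffer 100 mM sodium acetate pH 7. 6 hr, 37 C.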
# Sfp PPTase inh – inhibitors of Bacillus subtilis Sfp phosphopantetheinyl transferase. Q9F4F7. 3.5% of 310,000 active. AID 1490. Biochemical Sfp PPTase activity, qHTS. Potency, µM, inactives show largest response in the series, negative = inhibition, hits mostly inhibitors;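 further: the enzyme is Sfp with the accession as filed and its product quenches rhodamine fluorescence; potency means the concentration at half of the fitted maximal effect; 0% = enzyme reaction without inhibitor and -100% = no enzyme wells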
#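 Step 1, compound plus 15 nM Sfp-PPTase, 15 min, room temperature. Step 2, add rhodamine-CoA (5 uM) and BHQ-2-YbbR (12.5 uM). Step 3, read 525/598 nm fluorescence at 0 and 30 min.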
# G9a block – G9a (human) methyltransferase inhibition; G9a H3K9 monomethylation, AlphaScreen, 2 h; Q96KQ7; AID 504332; 8.8% of 350,000 active; Potency, µM (highest dose often 102 µM), for inactives: at the highest dose activity, negative = inhibition, actives largely listed as inhibitors; further: potency means the concentration at half of the fitted maximal effect; nearly all actives have a fitted effect of over 75% in size
# Target sequence (Q96KQ7 913-1193 limits assumed): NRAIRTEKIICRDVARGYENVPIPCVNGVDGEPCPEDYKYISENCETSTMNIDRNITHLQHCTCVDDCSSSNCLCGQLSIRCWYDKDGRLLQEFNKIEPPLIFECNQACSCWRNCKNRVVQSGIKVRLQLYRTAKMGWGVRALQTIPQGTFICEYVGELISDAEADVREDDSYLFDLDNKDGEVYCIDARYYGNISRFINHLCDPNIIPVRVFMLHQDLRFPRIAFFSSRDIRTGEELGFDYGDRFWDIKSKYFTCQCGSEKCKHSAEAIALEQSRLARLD
#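 G9a (20 nM) was preincubated 15 min with compound, then reacted 2 h at room temperature with 500 nM biotin-H3K9 peptide and 20 µM SAM. Monomethyl-H3K9 detected by AlphaScreen using anti-H3K9me1 antibody.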
# Tau fluor counter – counter-screen for tau fibril formation inhibitors. Potency, µM (titrated, usually from 57.7 µM), inactives show at the top dose activity change, negative = decrease. AID 1463. tau K18 P301L Alexa594 fluorescence, heparin fibrillization. 0.93% of 280,000 active; further: potency means the concentration at half of the fitted maximal effect; nearly all actives have a fitted effect of over 55% in size
#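 Human tau K18 P301L (15 uM unlabeled, 0.24 uM Alexa 594-labeled) in 100 mM sodium acetate pH 7 with 20 uM heparin, 6 hr at 37 C. ThT 30 uM added, 1 hr ambient; Alexa 594 FP and total fluorescence read at 555/632 nm.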
# * marks the source's active call; other numbers are inactive results; u = inconclusive; x = no result shown; ! = repeats disagree; [ ] = remark or other dose. Hits are enriched below; roughly 11% of the tested compounds scored in any of these assays. Unless noted, the call rests on the fitted dose curve; in most records, active means well fitted curve in the direction sought with a large enough effect; inconclusive means small, poorly fitted or top-dose-only effect, or another doubt; inactive means no such curve, though single readings can be large; an effect the other way counts as inactive or inconclusive. Unless noted, on the % scale 0 is the no-effect control and ±100 the full control effect.
SMILES,Coupling enz,Tau fibril ThT,Tau fibril FP,Sfp PPTase inh,G9a block,Tau fluor counter
CN1CCN(Cc2ccc3ccccc3c2)CC1,0,x,x,u,x,x
Cc1cc(C=C2C(=O)N(C)C(=S)N(C)C2=O)c(C)n1C1CCCC1,-3,25µM*,u,56µM*,11µM*,u
O=C1C(Cl)=C(Cl)C(=O)C(Cl)=C1Cl,-65*,1.4µM*,1.4µM*,-85%,u,14µM*[quencher]
COc1ccc2oc(=O)c(C(=O)NCCc3c(C)[nH]c4ccc(F)cc34)cc2c1,x,u,u,x,-43%[59 µM],7.9µM*[quencher]
C[N+](C)(C)CC(=O)O,x,-5%,-9%,x,40µM*!,-6%
O=C(O)CCC1NCC2CC1CN1CCCCC21 (configuration not stated),1,-2%,-11%,-10%,x,-4%
CCCCCCNC(=O)N[C@H](Cc1ccc(O)cc1)C(=O)NCCC[C@H]1CN2C(=NC[C@H]2CCC)N1CC1CCC1,2,-5%,-2%,7.9µM*,0%[12.7 µM],-6%
CCN(CC1CCCN(CCc2cccc(OC)c2)C1)C(=O)c1ccc(COC)o1 (configuration not stated),x,x,x,8%,28%,x
CC[N+](C)(C)c1cccc(O)c1,4,-9%,-6%,8%,-12%[59 µM],-5%
O=C(N[C@@H]1CN2CCC1CC2)c1cc(Cl)cc2[nH]cnc12,-2,x,x,2%,x,x
c1cc(CN2CC3(CCNCC3)C2)ccn1,6,x,x,-11%,-6%[12.7 µM],x
O=[N+]([O-])c1cc2c(cc1CNCCc1ccc3c(c1)OCO3)OCO2,-14,-8%,4%,50µM*,u,-7%
CCN(CC)C(=O)c1ccc(N(Cc2ccccc2)S(C)(=O)=O)cc1,13,x,x,30%,x,x
Nc1ccccc1C(=O)O,x,x,x,9%,14%[59 µM],x
CO/C1=C\C(C)=C\[C@@H](C)[C@@H](O)[C@@H](C)C/C(C)=C/C=C/[C@H](OC)[C@@H]([C@@H](C)[C@@H](O)[C@H](C)[C@@]2(O)C[C@@H](O)[C@H](C)C(C(C)C)O2)OC1=O (some centres not stated),-10,x,x,-5%,x,x
CC[C@H](C)[C@H](NC(=O)CN)C(=O)N[C@@H](CC(C)C)C(=O)NCC(=O)N[C@@H](Cc1ccccc1)C(=O)N[C@H](C(=O)N[C@@H](Cc1ccccc1)C(=O)N[C@H](C(=O)N[C@@H](CC(C)C)C(=O)O)[C@@H](C)O)C(C)C,2,x,x,7%,x,x
CCOP(=O)(OCC)C1(O)C(=O)Nc2ccccc21 (configuration not stated),1,-3%,1%,11%,9%[59 µM],-5%
COc1ccc(OC)c(N2C(=O)NC(=O)/C(=C\c3ccc([N+](=O)[O-])s3)C2=O)c1,-20,11µM*,u,22µM*,8.9µM*,u
CCC1(CC)C(=O)NC(=O)N(C)C1=O,x,x,x,14%,12%[12.7 µM],x
CC(C)(C)OC(=O)N1CC[C@H]1COc1cnc[c]([Sn]([CH3])([CH3])[CH3])c1,2,-3%[11.5 µM],0%[11.6 µM],12%,16%[12.7 µM],-7%[11.6 µM]
CCOc1ccccc1OCCCCN1CCCC1,0,-3%,5%,u,u,0%
CCN1CCN(Cc2nc3ccc([N+](=O)[O-])cc3c(=O)n2-c2ccccc2F)CC1,4,x,x,-12%,u,x
CN1CCC(c2c[nH]c3ccc(O)cc23)CC1,-9,-6%,u,21%,13µM*!,u
NCCc1c[nH]c2ccc(F)cc12,1,-6%,-7%,-9%,u,-2%
O=C(O)c1ccc2c(c1)C1C(Cl)C(Sc3ccccc3[N+](=O)[O-])CC1C(c1cccc([N+](=O)[O-])c1)N2 (configuration not stated),2,u,-2%,u,20µM*,-25%
SMILES,Coupling enz,Tau fibril ThT,Tau fibril FP,Sfp PPTase inh,G9a block,Tau fluor counter
CCn1c(SCC(=O)NCc2ccccc2)nnc1C(CO)NC(=O)c1ccccc1 (configuration not stated),x,x,x,16%,32µM*,x
Cn1cccc1/C=C1/C(=O)NC(=O)N(Cc2ccccc2)C1=O,-4,u,1%,-9%,u,-20%
Oc1ccccc1/C=N/[n+]1ccccc1,2,-3%,-6%,-6%,56µM*,0%
COc1cccc(N2C(=O)NC(=O)/C(=C/c3ccc4c5c(cccc35)CC4)C2=O)c1,0,u,u,56µM*,10µM*,-19%
CC1=NN(c2ccccc2)C(=O)/C1=C/c1c(O)[nH]c(=S)[nH]c1=O,7,u,u,50µM*,u,-22%
COc1ccc(CN2CCN(C(=O)Cc3ccccc3)CC2)cc1Br,-2,x,x,89µM*,x,x
O=[N+]([O-])c1cccc(C2N3CCCN23)c1 (configuration not stated),1,-1%,-1%,23%,-1%,0%
COC(=O)Cn1cc(/C=C2\C(=O)NC(=O)N(c3ccccc3)C2=O)c2ccccc21,1,x,x,-24%,-5%,x
O=c1[nH]c(O)c(N=Nc2ccc3c(c2)OCCO3)c(=O)[nH]1,-1,5.6µM*,11%,17%,50µM*,-8%
CN[C@H](CC(C)C)C(=O)N[C@H]1C(=O)N[C@@H](CC(N)=O)C(=O)N[C@@H]2C(=O)N[C@H]3C(=O)N[C@H](C(=O)N[C@H](C(=O)O)c4cc(O)cc(O)c4-c4cc3ccc4O)[C@H](O)c3ccc(c(Cl)c3)Oc3cc2cc(c3O[C@@H]2O[C@H](CO)[C@@H](O)[C@H](O)[C@@H]2O[C@H]2C[C@](C)(N)[C@H](O)[C@H](C)O2)Oc2ccc(cc2Cl)[C@H]1O,x,x,x,x,2%[59 µM],x
COC(=O)[C@@H]1C[C@@]2(O)[C@@H](O)[C@@H](O)[C@@H](O)C[C@H]2N1Cc1cccnc1,0,0%,0%,39%,x,2%
Cc1ccc2c(CN3CC=C(c4ccccc4)CC3)cc(=O)oc2c1C,-2,u,-15%,-5%,50µM*,-9%
CCCC[C@@H](C)[C@@H](OC(=O)C[C@@H](CC(=O)O)C(=O)O)[C@H](C[C@@H](C)C[C@H](O)CCCC[C@@H](O)C[C@H](O)[C@H](C)N)OC(=O)C[C@H](CC(=O)O)C(=O)O,x,-13%,-9%,33%,18%[59 µM],-8%
CCCc1nn(C)c2c1C(c1ccncc1)C(C#N)=C(N)O2 (configuration not stated),0,u,-4%,8%,u,-2%
CCN1CCN(C(=O)COc2ccc(S(=O)(=O)Nc3ccc(Cl)cc3)cc2)CC1,4,x,x,-9%,8%,x
CC(C)(C)n1cc(C(=O)c2ccccc2)cc1-c1ccccc1,0,-10%,-4%,10%,35µM*,-12%
CCS(=O)(=O)C1=NN2C(=N)/C(=C\c3ccc(OC(=O)c4ccco4)cc3)C(=O)N=C2S1,x,x,x,u,40µM*,x
Cc1ccc(Cl)cc1N1CCN(C(=O)C2CCN(Cc3nc(-c4ccc(Cl)cc4)oc3C)CC2)CC1,x,u,-8%,x,u,-21%
Cc1ccc(OCC(=O)N2CCN(Cc3ccc4c(c3)OCO4)CC2)cc1C,-1,-4%,12%,7%,-8%[12.7 µM],4%
CN1C(=O)C(Cc2c[nH]c3ccccc23)C(=O)N(C)C1=O,-15,22µM*,u,40µM*,13µM*,-28%
